Hit rate of the full screen: of about 54,000 compounds, about 120 (0.22%) were called active. Another 8% or so got no clear call; they are omitted. The sample as a whole holds a higher share of actives than the screen did. A number with no mark means an inactive call. The call rests on the fitted dose curve; in most records, active means well fitted inhibition curve with a large enough effect; inconclusive means small, poorly fitted or top-dose-only effect, or effect the other way; inactive means flat fitted curve, though single readings scatter.
Target: Fumarate hydratase, mitochondrial (Homo sapiens) (UniProt P07954)
Sequence (P07954 whole entry, looked up): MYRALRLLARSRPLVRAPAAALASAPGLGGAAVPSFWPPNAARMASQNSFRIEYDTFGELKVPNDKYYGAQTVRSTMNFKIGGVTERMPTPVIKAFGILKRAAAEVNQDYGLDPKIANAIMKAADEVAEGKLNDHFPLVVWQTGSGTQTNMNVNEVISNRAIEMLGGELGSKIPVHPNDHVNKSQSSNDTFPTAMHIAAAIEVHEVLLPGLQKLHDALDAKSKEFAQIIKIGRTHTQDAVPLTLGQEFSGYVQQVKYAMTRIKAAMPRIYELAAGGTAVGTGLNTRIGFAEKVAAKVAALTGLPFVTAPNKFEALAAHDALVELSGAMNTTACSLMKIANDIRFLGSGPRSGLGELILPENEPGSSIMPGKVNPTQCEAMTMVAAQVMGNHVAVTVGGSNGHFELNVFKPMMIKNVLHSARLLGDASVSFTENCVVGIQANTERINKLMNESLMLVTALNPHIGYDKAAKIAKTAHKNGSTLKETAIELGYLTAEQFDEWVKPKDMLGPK
Experiment: Identification of activators of human fumarate hydratase by quantitative high-throughput screening; further: the screen sought activators but most active calls are inhibition curves; nearly all actives have a fitted effect of over 45% in size
Conditions: FH coupled MDH/diaphorase resazurin fluorescence, 15 min; series mostly up to 79.9 µM; activity change, negative = inhibition: at the top concentration
Source text: Fumarate hydratase (FH) is a metabolic enzyme that is part of the Krebs-cycle, and reversibly catalyzes the hydration of fumarate to malate. Mutations of the FH gene have been associated with fumarate hydratase deficiency (FHD), hereditary leiomyomatosis, renal cell cancer (HLRCC), and other diseases. Currently there are no high-quality small molecule probes for studying human fumarate hydratase. To address this, we developed a quantitative high throughput screening (qHTS) FH assay and screened a total of 57,037 compounds in dose-response. While no inhibitors of FH were confirmed, a series of phenyl-pyrrolo-pyrimidine-diones (12 compounds) were identified as activators of human fumarate hydratase. […] The binding of two compounds from the series to human fumarate hydratase was confirmed by microscale thermophoresis. The low hit rate in this screening campaign confirmed that FH is a "tough target" to modulate, and the small molecule activators of human fumarate hydratase reported here may serve as a starting point for further optimization and development into cellular probes of human FH and potential drug candidates.
For primary high-throughput screen, 3 ul of FH solution (containing 13.33nM human fumarate hydratase, 13.33IU/ml malic dehydrogenase, 0.2mM NAD, 0.067mg/ml diaphorase and 0.067mM resazurin in the assay buffer (50 mM Tris pH 8.0, 5 mM MgCl2, 0.01% Brij 3) was dispensed into each well in a black solid bottom 1536-well assay plate (Greiner Bio-One) using a BioRAPTR FRD dispenser (Beckman Coulter, Brea, CA). A 1536-well pintool dispenser outfitted with 20 nl pins (Wako Automation, San Diego, CA) was used to transfer 20 nL of DMSO-solubilized compound (Cherrypick plates) to each 1536-well assay plate. Each compound was screened at five concentrations: 15 nM, 151 nM, 1.5 uM, 15.4 uM, 76.9 uM. Following compound transfer, plates were incubated in room temperature for 10 minutes. 1 uL of substrate solution containing fumaric acid (160 uM) was dispensed via BioRAPTR FRD to initiate the reaction. Plates were immediately transferred to a ViewLux microplate imager (PerkinElmer, Waltham, MA), and any resulting resorufin fluorescence was measured (exitation/emission, 525/598 nm) at 0 and 15 minutes. The exposure time is 1 second. Fluorescence from each well was normalized using enzyme-free and DMSO-treated control wells on each plate, and changes in fluorescence (delta RFU) were calculated using the difference in fluorescent signal for each well at 15 minutes versus 0 minutes.
On the % scale 0 is the no-effect control and ±100 the full control effect; potency means the concentration at half of the fitted maximal effect.

Row | SMILES | activity change, negative = inhibition | Potency
1 | CC(=O)Nc1c(C)nn(-c2ccccc2)c1N1CCC(C(=O)Nc2cc(Cl)ccc2C)CC1 | 1.23% | 
2 | CCOC(=O)c1cc(OC(=O)c2ccccc2Cl)n(-c2ccccc2)n1 | -5.8% | 
3 | C=C1[C@@H](C)[C@H]2[C@H](Cc3c[nH]c4ccccc34)NC(=O)[C@]23C(=O)/C=C/C(=O)[C@H](O)/C(C)=C\[C@@H](C)C/C=C/[C@H]3[C@@H]1O | -1.88% [at 53.3 µM] | 
4 | C/C=C(\C)C1C(C)=CC2CCC(OS(=O)(=O)O)C(C)C2C1/C=C/C=C/C(=O)O (stereo not given) | -1.4% [at 53.3 µM] | 
5 | CCOc1ccc(-n2c(SCC(=O)NCc3ccccc3)nc3n[nH]c(C)c3c2=N)cc1 | -3.31% | 
6 | COc1ccccc1-n1c(SCC(=O)Nc2nc3ccc(C)cc3s2)nc2c(c1=O)SCC2 | -7.7% [at 53.3 µM] | 
7 | O=C(OC1CN2CCC1CC2)N1CCc2ccccc2C1c1ccccc1 (stereo not given) | 2.64% | 
8 | CC(=O)N1CCc2cc(S(=O)(=O)NC(Cc3ccccc3)C(=O)NCc3ccc(C)cc3)ccc21 (stereo not given) | 10.6% | 
9 | CC(O)COc1ccccc1 (stereo not given) | -10.1% [at 53.3 µM] | 
10 | Cc1cc2ccccc2n1CCNC(=O)c1ccc(F)cc1 | -12.2% | 
11 | C=C1C2(CCC(=O)OC2(C)C)CC(OC(=O)/C(C)=C/C)C2(C)C13OC14C(=O)OC(C)(C(=O)C12C(=O)OC4C)C3OC(C)=O (stereo not given) | 6.23% [at 20.6 µM] | 
12 | CCOc1ccccc1N(C)C(=O)c1cc2c(s1)-c1ccccc1OC2 | -21.1% | 
13 | Cc1cc(NC(=O)CC(C)C)cc(-c2nc3ncccc3o2)c1O | -0.21% | 
14 | CNc1ccc(-c2nc(-c3ccccc3C)no2)cc1[N+](=O)[O-] | 0.855% | 
15 | Cc1c(O)cc2c(c1O)COC1(O)CCCOC21 (stereo not given) | 5.93% | 
16 | COc1ccc(Cl)cc1NC(=O)CSc1nc(=O)[nH]c2c1CCCC2 | -10.3% | 
17 | Cn1c(=O)c2c(n3c4ccccc4nc13)NC(=O)CC2c1cccc(Cl)c1 (stereo not given) | -25.1% | 
18 | CC(=O)OC1CCC2(C)C(CCC3(C)C2CC=C2C4CC(C)(C)CCC4(C)CCC23C)C1(C)C(=O)O (stereo not given) | -22% [at 53.3 µM] | 
19 | C/C=C/C=C/[C@@H]1O[C@](O)([C@H](CC)C(=O)NC/C=C/C=C(\C)[C@@H](OC)[C@@H](C)[C@@H]2O[C@H](/C=C/C=C/C=C(\C)C(=O)c3c(O)ccn(C)c3=O)[C@H](O)[C@@H]2O)[C@H](O)[C@H](O)C1(C)C | -9.63% [at 20.6 µM] | 
20 | CC/C(=C(/CC)c1ccc(O)c(CN(CC)CC)c1)c1ccc(O)c(CN(CC)CC)c1 | -1.42% | 

Row | SMILES | activity change, negative = inhibition | Potency
21 | COc1ccc(OC)c(CNC(=O)c2c3c(nc4ccccc24)C(=O)N(C2CCCCC2)C3)c1 | -6.19% | 
22 | COC(=O)c1[nH]c(=O)c2ccccc2c1-c1ccc[nH]1 | 1.76% | 
23 | CC(F)(F)CN1CCOc2c(nn(-c3ccccc3Cl)c2-c2ccc(Cl)cc2)C1=O | -12.3% | 
24 | CCOc1ccc(CCNC(=O)CN(c2ccc(C)cc2)S(=O)(=O)N(C)C)cc1OCC | -7.19% | 
25 | Cc1cccc(N2CCN(c3c(CN4CCCC4)c(=O)oc4ccccc34)CC2)c1C | -2.63% | 
26 | Cn1c(SCC(=O)N2CCC[C@H]2C(=O)Nc2ccccc2-c2ccccc2)nc2ccccc21 | 0.115% | 
27 | CCC(COC)n1nnc2c(Nc3ccc(OC)cc3C)nc(C)cc21 (stereo not given) | -0.898% | 
28 | CC(=O)/C=C/C1C(C)CC(O[C@@H]2O[C@H](CO)[C@@H](O)[C@H](O)[C@H]2O)CC1(C)C (stereo not given in full) | -0.219% [at 53.3 µM] | 
29 | C[C@H]1CC[C@@]2(OC1)O[C@H]1CC3C4CC[C@H]5C[C@@H](O)CC[C@]5(C)C4CC(=O)[C@]3(C)[C@H]1[C@@H]2C (stereo not given in full) | -3.6% [at 53.3 µM] | 
30 | CN(C)c1cccc(Oc2cnc(Nc3cccc(O)c3)nc2)c1 | -7.76% | 
31 | COc1ccc(NC(=O)c2ccco2)cc1NC(=O)COc1ccc(C)c(C)c1 | 1.59% | 
32 | N#CSc1cc(SC#N)c(N)nc1N | 0.38% [at 20.6 µM] | 
33 | COc1ccc(NC(=O)CCN2CCN(CCO)CC2)cc1 | 9.05% | 
34 | CC(CNC(=O)c1nnc(Cc2cccc(F)c2)o1)c1ccccc1 (stereo not given) | -6.76% | 
35 | C/C=C/C1=CC2=CC(=O)C(C)(O)C(OC(=O)c3c(C)cc(O)cc3O)C2CO1 (stereo not given) | -4.08% [at 53.3 µM] | 
36 | COCCNS(=O)(=O)c1cc(-c2nn3c(C)nnc3c3ccccc23)ccc1C | -5.96% | 
37 | CCOc1cccc2c1N[C@@H](c1ccc(C(=O)O)cc1)[C@H]1CC=C[C@@H]21 |  | 28.2 µM (active)
38 | CCCN(CCC)CCCNC(=O)Cn1ncc2c3ccccc3n(Cc3ccccc3)c2c1=O | -13.9% | 
39 | COc1ccc(N2CCN(C(=O)c3c(C)oc4nc(C)nc(N5CCCC5)c34)CC2)cc1 | -7.16% | 
40 | COc1ccc(C)cc1NC(=O)COCc1cc(-c2cccs2)on1 | -26.2% | 
